About 8,800 targets were measured; listed, in parts, are those with a hit and a random draw of the rest. About 0.5% of all pairs of compound and target were hits.
Columns and labels:
Experiment in all cases: log2 fold change, soluble protein after heating vs DMSO (PISA); higher = thermal stabilisation; K562 lysate, 10 uM; active = over 0.2 and 3.5 SD of the protein, either way, in both replicates (recomputed)
[1] = compound: Cc1cn(-c2cc(NC(=O)c3ccc(C)c(Nc4nccc(-c5cccnc5)n4)c3)cc(C(F)(F)F)c2)cn1 [nilotinib]
Method in brief: (§1)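 Dounce homogenisation of K562 pellets in PBS pH 7.4 with 1 mM MgCl2 produced a crude extract, used at 1 mg/mL protein. Exposure to 10 μM compound lasted 30 min, and aliquots were then heated for 3 min across 48°C-58°C, pooled and brought to 0.5% NP-40 at 4°C. The supernatant after 21,000xg for 90 min was quantified by TMTpro 16plex LC-MS/MS with channel sums equalised. Duplicate values are given as log-two fold change in thermal stability relative to solvent controls.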

[2] = compound: Cc1nc(Nc2n[nH]c3c2CN(C(=O)N[C@H](CN(C)C)c2ccccc2)C3(C)C)c2sccc2n1
Method in brief: as §1

[3] = compound: Cc1nc(Nc2ncc(C(=O)Nc3c(C)cccc3Cl)s2)cc(N2CCN(CCO)CC2)n1 [dasatinib]
Method in brief: as §1

[4] = compound: Cc1ncc(-c2ccnc(Nc3ccc(S(C)(=O)=O)cc3)n2)n1C(C)C
Method in brief: as §1

[5] = compound: Cn1cc(-c2ccc3c(c2)CCN3C(=O)Cc2cccc(C(F)(F)F)c2)c2c(N)ncnc21
Method in brief: as §1

[6] = compound: Cn1cc(CNCC2CCN(c3ncc(C(=O)NO)cn3)CC2)c2ccccc21 [quisinostat]
Method in brief: as §1

[7] = compound: Cn1cncc1[C@@](N)(c1ccc(Cl)cc1)c1ccc2c(c1)c(-c1cccc(Cl)c1)cc(=O)n2C [tipifarnib]
Method in brief: as §1

[8] = compound: NC(=O)Nc1cc(-c2cccc(F)c2)sc1C(=O)N[C@H]1CCCNC1
Method in brief: as §1

[9] = compound: NC(=O)c1cnc(N[C@@H]2CCCC[C@@H]2N)nc1Nc1cccc(-n2nccn2)c1
Method in brief: as §1

[10] = compound: NC1(c2ccc(-c3nc4ccn5c(=O)[nH]nc5c4cc3-c3ccccc3)cc2)CCC1
Method in brief: as §1

[11] = compound: NCC(=O)Nc1ccc(-n2nc(C(F)(F)F)cc2-c2ccc3c(ccc4ccccc43)c2)cc1
Method in brief: as §1

[12] = compound: O=C(CCCCCCC(=O)Nc1ccccc1)NO [vorinostat]
Method in brief: as §1

[13] = compound: O=C(O)c1ccc2c(c1)nc(Nc1cccc(Cl)c1)c1ccncc12 [silmitasertib]
Method in brief: as §1

[14] = compound: O=C1NC(=O)C(c2cnc3ccccn23)=C1c1cn2c3c(cc(F)cc13)CN(C(=O)N1CCCCC1)CC2
Method in brief: as §1

[15] = compound: c1cn2cc(-c3ccc4cn[nH]c4c3)nc(Nc3ccc(N4CCOCC4)cc3)c2n1 [entospletinib]
Method in brief: as §1

Measured: log2 fold change

KSR1 (UniProt Q8IVT5)
active: [12] -0.49
inactive: [1] 0 | [2] -0.04 | [3] -0.106 | [4] 0.056 | [5] 0.057 | [6] -0.015 | [7] -0.116 | [8] 0.069 | [9] 0.051 | [10] 0.003 | [11] 0.029 | [13] 0.081 | [14] 0.031 | [15] -0.025

MAP2K5 (UniProt Q13163)
inactive: [1] 0.019 | [2] -0.086 | [3] -0.229 | [4] -0.143 | [5] 0.079 | [6] -0.152 | [7] -0.015 | [9] 0.035 | [10] -0.048 | [11] -0.111 | [12] -0.293 | [13] -0.123 | [14] 0.023 | [15] 0.065
active: [8] 0.925

MAPK1 (UniProt P28482)
inactive: [1] -0.042 | [2] 0.205 | [3] -0.014 | [4] 0.091 | [5] -0.01 | [6] 0.07 | [7] 0.011 | [8] 0.01 | [9] 0.088 | [10] 0.003 | [11] -0.027 | [12] 0.039 | [13] 0.042 | [14] -0.005 | [15] -0.039

MCMBP isoform 2 (UniProt Q9BTE3)
inactive: [1] 0.152 | [2] -0.039 | [3] 0.099 | [4] -0.144 | [5] -0.099 | [6] -0.076 | [7] 0.066 | [8] -0.041 | [9] 0.082 | [10] -0.118 | [11] -0.153 | [12] -0.413 | [13] -0.092 | [14] 0.064 | [15] -0.654

MLXIP (UniProt Q9HAP2)
Sequence of UniProt Q9HAP2 (Q9HAP2 whole entry, looked up): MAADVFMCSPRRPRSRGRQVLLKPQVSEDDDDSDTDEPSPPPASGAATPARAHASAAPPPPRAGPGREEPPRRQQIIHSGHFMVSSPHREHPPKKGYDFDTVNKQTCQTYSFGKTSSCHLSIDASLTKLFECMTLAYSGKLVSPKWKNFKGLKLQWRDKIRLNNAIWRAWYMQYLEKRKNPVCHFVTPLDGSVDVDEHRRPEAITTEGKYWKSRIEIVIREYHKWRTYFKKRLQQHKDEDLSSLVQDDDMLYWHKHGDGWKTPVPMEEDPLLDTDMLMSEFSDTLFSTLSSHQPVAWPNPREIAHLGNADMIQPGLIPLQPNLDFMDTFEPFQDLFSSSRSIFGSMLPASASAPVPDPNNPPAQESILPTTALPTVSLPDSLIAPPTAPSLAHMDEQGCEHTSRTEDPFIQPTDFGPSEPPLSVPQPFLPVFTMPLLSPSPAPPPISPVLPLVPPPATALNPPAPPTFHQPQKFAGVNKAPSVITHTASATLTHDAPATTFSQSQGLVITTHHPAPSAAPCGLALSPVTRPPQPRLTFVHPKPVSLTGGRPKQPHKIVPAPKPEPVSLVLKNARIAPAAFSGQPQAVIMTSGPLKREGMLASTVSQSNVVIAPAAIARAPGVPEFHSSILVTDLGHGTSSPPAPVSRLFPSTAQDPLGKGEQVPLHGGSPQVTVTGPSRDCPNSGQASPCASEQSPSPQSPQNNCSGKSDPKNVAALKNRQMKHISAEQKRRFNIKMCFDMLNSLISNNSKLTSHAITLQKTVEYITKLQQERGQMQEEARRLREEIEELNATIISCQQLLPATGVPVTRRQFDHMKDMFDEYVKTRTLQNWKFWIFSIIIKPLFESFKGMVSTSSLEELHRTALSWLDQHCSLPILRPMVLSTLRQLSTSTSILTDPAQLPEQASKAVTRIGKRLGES
active: [12] -0.314
inactive: [1] 0.09 | [2] 0.003 | [3] -0.068 | [4] 0.003 | [5] 0.02 | [6] -0.04 | [7] 0 | [8] 0.082 | [9] -0.01 | [10] -0.028 | [11] 0.037 | [13] 0.026 | [14] 0.079 | [15] 0.03

KIF4B (UniProt Q2VIQ3)
inactive: [1] -0.016 | [2] 0.034 | [3] -0.013 | [4] 0.049 | [5] 0.096 | [6] -0.08 | [7] -0.009 | [8] 0.037 | [9] 0.045 | [10] -0.078 | [11] -0.035 | [13] 0.027 | [14] -0.02 | [15] 0
active: [12] -0.506

MME (UniProt P08473)
inactive: [1] -0.09 | [2] 0.082 | [4] 0.021 | [5] 0.104 | [6] -0.02 | [7] -0.031 | [8] 0.085 | [9] 0.061 | [10] -0.014 | [12] 0.096 | [13] -0.033 | [14] -0.038
active: [3] -0.513

MACROD1 (UniProt Q9BQ69)
inactive: [1] 0.036 | [2] -0.099 | [3] -0.066 | [4] 0.021 | [5] 0.055 | [6] -0.083 | [7] 0.005 | [8] 0.022 | [9] -0.006 | [10] -0.024 | [11] 0.11 | [13] 0.04 | [14] 0.05 | [15] 0.047
active: [12] -0.363

MICU1 isoform 3 (UniProt Q9BPX6)
inactive: [1] 0.01 | [2] -0.044 | [3] -0.02 | [4] -0.015 | [5] 0.027 | [6] 0.002 | [7] -0.015 | [8] -0.026 | [9] 0.06 | [10] -0.021 | [11] -0.085 | [12] -0.133 | [13] 0.065 | [14] -0.003 | [15] -0.019

MAPKAPK5 (UniProt Q8IW41)
Sequence of UniProt Q8IW41 (Q8IW41 whole entry, looked up): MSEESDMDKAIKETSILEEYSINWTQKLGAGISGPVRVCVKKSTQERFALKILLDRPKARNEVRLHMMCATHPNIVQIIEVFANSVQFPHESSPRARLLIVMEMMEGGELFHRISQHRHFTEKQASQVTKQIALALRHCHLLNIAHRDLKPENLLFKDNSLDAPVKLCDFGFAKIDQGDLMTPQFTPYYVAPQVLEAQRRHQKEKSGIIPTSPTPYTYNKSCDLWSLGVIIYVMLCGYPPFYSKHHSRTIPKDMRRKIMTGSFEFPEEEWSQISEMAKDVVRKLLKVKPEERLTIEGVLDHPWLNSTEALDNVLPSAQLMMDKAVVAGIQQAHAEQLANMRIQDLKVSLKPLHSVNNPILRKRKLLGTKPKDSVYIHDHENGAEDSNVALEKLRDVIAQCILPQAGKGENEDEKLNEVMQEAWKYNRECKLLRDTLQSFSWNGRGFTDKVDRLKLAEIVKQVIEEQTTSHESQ
active: [8] 0.519
inactive: [1] -0.003 | [2] 0.056 | [3] 0.011 | [4] 0.064 | [5] 0.024 | [6] -0.222 | [7] -0.065 | [9] -0.006 | [10] -0.006 | [11] -0.012 | [12] 0.07 | [13] 0.002 | [14] 0.052 | [15] 0.028

MARK1 (UniProt Q9P0L2)
Sequence of UniProt Q9P0L2 (Q9P0L2 whole entry, looked up): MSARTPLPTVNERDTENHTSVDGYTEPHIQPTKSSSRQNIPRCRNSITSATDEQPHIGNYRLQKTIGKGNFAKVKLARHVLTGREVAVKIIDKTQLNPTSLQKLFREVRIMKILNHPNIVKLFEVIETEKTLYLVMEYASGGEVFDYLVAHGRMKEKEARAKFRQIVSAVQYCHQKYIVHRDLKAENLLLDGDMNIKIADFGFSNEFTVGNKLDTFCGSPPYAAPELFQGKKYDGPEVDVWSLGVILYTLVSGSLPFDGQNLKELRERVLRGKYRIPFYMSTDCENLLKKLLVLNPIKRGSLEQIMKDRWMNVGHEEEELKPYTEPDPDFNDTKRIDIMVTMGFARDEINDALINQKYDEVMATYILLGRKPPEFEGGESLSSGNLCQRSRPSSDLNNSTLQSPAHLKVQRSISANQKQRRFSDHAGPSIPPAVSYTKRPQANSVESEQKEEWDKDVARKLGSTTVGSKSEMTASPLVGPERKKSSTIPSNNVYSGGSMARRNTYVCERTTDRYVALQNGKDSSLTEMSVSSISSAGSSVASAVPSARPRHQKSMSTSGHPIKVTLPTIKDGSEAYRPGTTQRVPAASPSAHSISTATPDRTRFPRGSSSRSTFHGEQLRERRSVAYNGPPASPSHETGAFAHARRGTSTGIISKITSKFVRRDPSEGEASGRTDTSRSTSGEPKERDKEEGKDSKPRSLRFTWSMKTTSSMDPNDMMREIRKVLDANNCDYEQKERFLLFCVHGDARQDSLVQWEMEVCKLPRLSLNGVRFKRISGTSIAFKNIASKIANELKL
inactive: [1] 0.035 | [2] -0.113 | [3] -0.123 | [4] -0.019 | [5] 0.003 | [6] 0.092 | [7] 0.023 | [8] -0.083 | [9] -0.03 | [10] -0.072 | [11] 0.017 | [12] -0.225 | [14] -0.059 | [15] 0.049
active: [13] 0.485

MCUB (UniProt Q9NWR8)
inactive: [1] -0.142 | [2] 0.119 | [3] 0.075 | [4] -0.12 | [5] 0.122 | [6] -0.262 | [7] -0.112 | [8] 0.143 | [9] -0.008 | [10] -0.014 | [12] 0.129 | [13] 0.057 | [14] 0.027

MAP4 isoform 5 (UniProt P27816)
Sequence of UniProt P27816 (P27816 whole entry, looked up): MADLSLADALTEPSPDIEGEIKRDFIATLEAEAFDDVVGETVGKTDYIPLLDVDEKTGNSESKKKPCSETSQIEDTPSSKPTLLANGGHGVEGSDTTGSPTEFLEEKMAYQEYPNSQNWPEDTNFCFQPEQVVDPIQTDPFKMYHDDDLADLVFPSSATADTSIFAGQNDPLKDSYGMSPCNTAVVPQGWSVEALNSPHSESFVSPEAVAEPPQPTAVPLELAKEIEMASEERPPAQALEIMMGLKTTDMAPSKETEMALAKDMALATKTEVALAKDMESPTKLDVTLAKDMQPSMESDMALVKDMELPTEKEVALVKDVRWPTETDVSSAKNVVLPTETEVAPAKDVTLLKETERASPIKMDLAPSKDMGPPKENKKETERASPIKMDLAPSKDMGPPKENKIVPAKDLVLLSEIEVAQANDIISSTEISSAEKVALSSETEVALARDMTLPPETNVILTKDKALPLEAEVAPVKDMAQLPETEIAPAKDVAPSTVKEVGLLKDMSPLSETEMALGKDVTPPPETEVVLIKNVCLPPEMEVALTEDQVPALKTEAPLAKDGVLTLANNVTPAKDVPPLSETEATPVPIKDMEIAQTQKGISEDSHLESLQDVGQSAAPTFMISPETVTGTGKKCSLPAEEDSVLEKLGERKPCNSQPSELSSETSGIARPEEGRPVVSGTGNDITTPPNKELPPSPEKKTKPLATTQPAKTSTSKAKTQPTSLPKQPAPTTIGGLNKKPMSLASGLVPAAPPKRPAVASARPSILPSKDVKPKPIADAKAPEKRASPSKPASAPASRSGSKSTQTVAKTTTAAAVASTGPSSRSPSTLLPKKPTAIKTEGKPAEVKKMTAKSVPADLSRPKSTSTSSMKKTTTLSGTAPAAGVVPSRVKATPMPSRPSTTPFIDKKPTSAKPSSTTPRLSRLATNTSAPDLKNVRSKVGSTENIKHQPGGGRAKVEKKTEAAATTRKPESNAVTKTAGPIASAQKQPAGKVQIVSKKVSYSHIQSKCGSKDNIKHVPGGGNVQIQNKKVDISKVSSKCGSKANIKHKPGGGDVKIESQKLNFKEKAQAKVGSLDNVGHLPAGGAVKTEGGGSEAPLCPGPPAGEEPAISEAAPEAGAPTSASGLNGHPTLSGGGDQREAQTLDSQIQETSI
inactive: [1] -0.168 | [2] -0.029 | [3] -0.371 | [4] 0.291 | [5] 0.029 | [6] -0.036 | [7] -0.101 | [8] 0.03 | [9] -0.02 | [10] -0.213 | [11] 0.001 | [12] 0.359 | [13] 0.074 | [14] 0.087 | [15] 0.063

LETM1 (UniProt O95202)
Sequence of UniProt O95202 (O95202 whole entry, looked up): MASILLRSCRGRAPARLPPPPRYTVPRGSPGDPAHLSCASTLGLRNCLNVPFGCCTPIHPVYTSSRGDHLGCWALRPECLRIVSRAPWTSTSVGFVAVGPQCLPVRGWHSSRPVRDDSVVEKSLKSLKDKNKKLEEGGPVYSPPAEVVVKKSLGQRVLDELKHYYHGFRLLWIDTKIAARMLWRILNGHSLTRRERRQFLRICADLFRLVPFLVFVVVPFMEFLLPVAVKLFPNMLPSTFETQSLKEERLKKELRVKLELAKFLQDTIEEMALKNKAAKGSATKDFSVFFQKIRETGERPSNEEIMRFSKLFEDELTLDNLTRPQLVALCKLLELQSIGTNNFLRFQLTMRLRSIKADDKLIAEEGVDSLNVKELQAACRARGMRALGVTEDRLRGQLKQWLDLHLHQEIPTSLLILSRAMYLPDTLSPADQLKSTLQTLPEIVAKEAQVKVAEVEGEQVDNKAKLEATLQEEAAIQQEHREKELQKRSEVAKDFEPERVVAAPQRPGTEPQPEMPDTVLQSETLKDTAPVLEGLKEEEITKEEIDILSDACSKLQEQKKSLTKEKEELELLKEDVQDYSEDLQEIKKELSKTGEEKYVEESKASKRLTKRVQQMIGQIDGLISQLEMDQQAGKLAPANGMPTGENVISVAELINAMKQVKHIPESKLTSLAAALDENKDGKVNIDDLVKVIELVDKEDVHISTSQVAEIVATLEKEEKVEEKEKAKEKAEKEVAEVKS
inactive: [1] 0.038 | [2] -0.021 | [3] -0.008 | [4] 0.048 | [5] 0.007 | [6] 0.043 | [7] 0.008 | [8] -0.012 | [9] -0.011 | [10] -0.024 | [11] -0.041 | [12] 0.084 | [13] -0.021 | [14] -0.006 | [15] 0.009

MINK1 (UniProt Q8N4C8)
active: [8] 0.782
inactive: [1] -0.227 | [2] -0.206 | [3] -0.077 | [4] 0.199 | [5] -0.016 | [6] -0.062 | [7] 0.289 | [9] -0.023 | [10] 0.02 | [11] -0.02 | [12] -0.205 | [13] -0.109 | [14] 0.043 | [15] 0.182

MBLAC2 (UniProt Q68D91)
inactive: [1] 0.028 | [2] -0.076 | [3] -0.003 | [4] -0.126 | [5] 0.059 | [6] 0.026 | [7] 0.08 | [8] 0 | [9] -0.005 | [10] 0.005 | [11] -0.1 | [12] 0.084 | [13] -0.015 | [14] -0.074 | [15] -0.011

MAP3K4 isoform 2 (UniProt Q9Y6R4)
inactive: [6] 0.009 | [8] 0.112 | [14] 0.034

LRP1 (UniProt Q07954)
active: [6] -0.936
inactive: [8] 0.114 | [9] 0.122 | [11] 0.233 | [14] 0.296 | [15] -0.032

MAPK7 (UniProt Q13164)
Sequence of UniProt Q13164 (Q13164 whole entry, looked up): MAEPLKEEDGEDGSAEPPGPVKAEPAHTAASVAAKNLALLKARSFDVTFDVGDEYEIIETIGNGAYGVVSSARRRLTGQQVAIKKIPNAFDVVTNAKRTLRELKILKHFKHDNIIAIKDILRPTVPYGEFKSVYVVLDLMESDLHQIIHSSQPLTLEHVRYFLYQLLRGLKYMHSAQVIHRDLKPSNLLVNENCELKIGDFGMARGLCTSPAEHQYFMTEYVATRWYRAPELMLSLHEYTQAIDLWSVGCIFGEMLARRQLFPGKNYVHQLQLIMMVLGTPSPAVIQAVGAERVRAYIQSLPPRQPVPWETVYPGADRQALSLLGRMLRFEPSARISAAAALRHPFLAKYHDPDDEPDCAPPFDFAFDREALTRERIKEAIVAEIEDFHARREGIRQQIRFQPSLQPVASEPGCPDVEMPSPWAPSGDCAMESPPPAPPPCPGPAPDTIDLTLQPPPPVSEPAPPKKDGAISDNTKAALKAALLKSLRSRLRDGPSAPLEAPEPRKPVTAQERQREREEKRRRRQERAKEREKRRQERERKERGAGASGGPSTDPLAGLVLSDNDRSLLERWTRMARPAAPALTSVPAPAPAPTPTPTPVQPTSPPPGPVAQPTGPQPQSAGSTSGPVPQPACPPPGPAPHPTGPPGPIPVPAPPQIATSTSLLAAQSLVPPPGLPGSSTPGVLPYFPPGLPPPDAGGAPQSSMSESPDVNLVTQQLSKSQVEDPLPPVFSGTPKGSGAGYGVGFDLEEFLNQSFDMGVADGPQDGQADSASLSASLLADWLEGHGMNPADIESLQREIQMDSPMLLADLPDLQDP
inactive: [6] -0.156 | [8] -0.044 | [9] 0.028 | [10] 0.011 | [12] -0.102 | [13] 0 | [14] -0.01 | [15] 0.029

— the supplement of paper PMC10849652
